The whole screen tested about 5,500 compounds, of which about 2,000 (36%) were called active. Roughly 18% stayed inconclusive and do not appear here. Cut-off read from the data, not from the text of the source: active = normalized growth mostly below about 0.91 (no sharp cut-off); inconclusive = no clear call, values can overlap the other calls; inactive = mostly above about 0.92. This is one part of the list.
Assay: chemical genetic growth profiling, strain panel (AID 1159580);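 note: tested at 20 µM; growth read once vehicle control cultures reached saturation at 30 °C; 1 = growth at the plate median or of vehicle wells; lower values mean less growth of the strain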
Settings: S. cerevisiae deletion strains, growth OD

Measured: normalized growth

CC(C)=CCCC(C)[C@@H]1CC[C@]2(C)C3=C(CC[C@@]12C)C1(C)CC[C@H](O)C(C)(C)C1CC3 (some centres undefined)
active: locus YKL009W, strain mrt4, stronger effect = lower value 0.775 | locus YKR026C, strain gcn3, stronger effect = lower value 1.09 [resistant] | locus YKR091W, strain srl3, stronger effect = lower value 1.1 [resistant] | locus YLL026W, stronger effect = lower value 1.07 [resistant] | locus YLR262C, strain YPT6 (second series), stronger effect = lower value 0.822 | locus YMR307W, strain GAS1, stronger effect = lower value 1.42 [resistant] | locus YNL233W, strain BNI4, stronger effect = lower value 1.13 [resistant] | locus YOL147C, strain pex11, stronger effect = lower value 1.1 [resistant] | locus YOR080W, strain dia2, stronger effect = lower value 1.09 [resistant] | locus YOR184W, strain ser1, stronger effect = lower value 0.85 | locus YOR265W, strain rbl2, stronger effect = lower value 1.07 [resistant] | locus YPL106C, strain sse1, stronger effect = lower value 1.26 [resistant]
inactive: locus YJL187C, strain SWE1 (second series), stronger effect = lower value 0.995 | locus YJL187C, strain SWE1, stronger effect = lower value 1.06 | locus YJR066W, strain TOR1, stronger effect = lower value 0.866 | locus YKL068W, stronger effect = lower value 1.04 | locus YKL085W, strain MDH1 (second series), stronger effect = lower value 1.03 | locus YKL085W, strain MDH1, stronger effect = lower value 1.03 | locus YKL160W, strain elf1, stronger effect = lower value 1.03 | locus YKR001C, strain vps1, stronger effect = lower value 0.979 | locus YLL001W, strain dnm1, stronger effect = lower value 1.07 | locus YLL041C, strain sdh2, stronger effect = lower value 1.06 | locus YLR027C, strain aat2, stronger effect = lower value 1.07 | locus YLR039C, strain RIC1, stronger effect = lower value 1.24 | locus YLR058C, strain SHM2, stronger effect = lower value 0.996 | locus YLR102C, strain apc9, stronger effect = lower value 1.05 | locus YLR113W, strain HOG1, stronger effect = lower value 0.866 | locus YLR221C, strain rsa3, stronger effect = lower value 1.06 | locus YLR258W, strain gsy2, stronger effect = lower value 1.07 | locus YLR268W, strain sec22, stronger effect = lower value 0.973 | locus YLR320W, strain mms22, stronger effect = lower value 1.05 | locus YLR330W, strain CHS5, stronger effect = lower value 1.06 | locus YLR342W, strain FKS1, stronger effect = lower value 1.05 | locus YLR357W, strain rsc2, stronger effect = lower value 1.13 | locus YLR370C, strain arc18, stronger effect = lower value 1.07 | locus YLR371W, strain rom2, stronger effect = lower value 1.06 | locus YLR384C, strain iki3, stronger effect = lower value 1.07 | locus YLR418C, strain cdc73, stronger effect = lower value 1.15 | locus YML016C, strain PPZ1, stronger effect = lower value 1.06 | locus YML032C, strain rad52, stronger effect = lower value 0.946 | locus YML120C, strain ndi1, stronger effect = lower value 1.03 | locus YML124C, strain tub3, stronger effect = lower value 1.06 | locus YMR058W, strain fet3, stronger effect = lower value 1 | locus YMR078C, strain ctf18, stronger effect = lower value 1.08 | locus YMR125W, strain sto1, stronger effect = lower value 1.07 | locus YMR129W, stronger effect = lower value 1.06 | locus YMR205C, strain PFK2, stronger effect = lower value 1.04 | locus YMR223W, strain ubp8, stronger effect = lower value 0.971 | locus YMR231W, strain pep5, stronger effect = lower value 1.04 | locus YNL067W, strain RPL9B, stronger effect = lower value 1.02 | locus YNL071W, strain lat1, stronger effect = lower value 1.04 | locus YNL128W, strain TEP1, stronger effect = lower value 0.996 | locus YNL183C, strain NPR1, stronger effect = lower value 0.846 | locus YNL209W, strain ssb2, stronger effect = lower value 1.06 | locus YNL248C, strain rpa49, stronger effect = lower value 1.01 | locus YNL250W, strain rad50, stronger effect = lower value 0.996 | locus YNL271C, strain bni1, stronger effect = lower value 1.01 | locus YNL298W, strain CLA4, stronger effect = lower value 0.917 | locus YNL307C, strain MCK1, stronger effect = lower value 1.03 | locus YNL322C, strain KRE1 (second series), stronger effect = lower value 1.08 | locus YNR049C, strain mso1, stronger effect = lower value 1.08 | locus YNR052C, strain pop2, stronger effect = lower value 0.968 | locus YOL012C, strain htz1 1.41 | locus YOR001W, strain rrp6, stronger effect = lower value 1.02 | locus YOR061W, strain CKA2, stronger effect = lower value 0.994 | locus YOR069W, strain VPS5, stronger effect = lower value 1.05 | locus YOR070C, strain gyp1, stronger effect = lower value 1.05 | locus YOR083W, strain WHI5, stronger effect = lower value 0.994 | locus YOR106W, strain vam3, stronger effect = lower value 0.939 | locus YOR136W, strain idh2, stronger effect = lower value 1.02 | locus YOR144C, strain elg1, stronger effect = lower value 1.02 | locus YOR231W, strain MKK1, stronger effect = lower value 0.874 | locus YOR270C, strain vph1, stronger effect = lower value 0.839 | locus YOR290C, strain snf2, stronger effect = lower value 0.992 | locus YOR316C, strain cot1, stronger effect = lower value 1.06 | locus YPL051W, strain arl3, stronger effect = lower value 1.02 | locus YPL078C, strain atp4, stronger effect = lower value 1.02 | locus YPL240C, strain hsp82, stronger effect = lower value 1.05 | locus YPL256C, strain CLN2, stronger effect = lower value 0.994 | locus YPR119W, strain clb2, stronger effect = lower value 1.07 | locus YPR141C, strain kar3, stronger effect = lower value 1.05 | locus YPR163C, strain tif3, stronger effect = lower value 0.975 | locus YPR167C, strain met16, stronger effect = lower value 1.03 | strain wtn01, stronger effect = lower value 0.949

— PubChem BioAssay AID1159580 (chemical genetic matrix, 2015)
